Experimental findings from PubChem BioAssay AID489025 (Southern Research Specialized Biocontainment Screening …, 2010) are described below.

Screen size: about 2,300 compounds; about 790 (34%) were called active. No rule for the calls is given here. The list shows a part of the results. Measured potencies and affinities stand elsewhere.

The nature of this test: THP-1 cell cytotoxicity, dose response, cytotoxicity control for non-replicating M. tuberculosis project (AID 489025). As to conditions: THP-1 cell viability; series mostly up to 40 µM.
On to `CCCc1cc(C(=O)Nc2ccccc2SC)no1`, for which the compound was called inactive.

With `CCOC(=O)c1c(C)nc2cc(C)ccn12`, the compound was classed as inactive.

In the case of `c1ccc(-c2noc(CC3CCCCC3)n2)nc1`, the result was inactive.

On to `Cc1c(-c2ccc(Br)cc2)nc2ccccn12`, for which the result was inactive.

Consider `CCCCCC1CC(CC(=O)NC(=S)Nc2ccc([N+](=O)[O-])cc2)C(=O)O1` (stereo not drawn), for which the compound was called inactive.

Turning to `O=C(N/N=C/c1ccc[nH]1)c1ccc(Cl)cc1`, the compound was classed as inactive.

In the case of `Cc1ccc(-c2nnc(NC3CCCC3)s2)cc1`, the outcome was inactive.

Regarding `CCOC(=O)COc1cc(N)c(Cl)cc1Cl`, the compound was called inactive.

Consider `CCCCc1ccc(NS(=O)(=O)c2c(C)n(C)c(=O)n(C)c2=O)cc1`, for which the compound was called inactive.

Turning to `CN1CCN(/N=C/c2ccc(-c3ccc([N+](=O)[O-])cc3Cl)o2)CC1`, the compound was called inactive.

As for `c1ccc(-c2nnc(SCc3cn4ccsc4n3)o2)cc1`, the result was inactive.

Take `COC(=O)[C@@H](NC(=O)c1cc(COc2cncc(Cl)c2)on1)c1ccccc1`: the result was inactive.

`CCCCCCOc1ccc(C(=O)O)cc1C#N`: the call was inactive.

For the compound `N#CC(C(=O)NCc1ccco1)c1nc2ccccc2nc1N1CCOCC1` (stereo not drawn), the compound was called inactive.

On to `CCOC(=O)C1CCN(c2nc3cc(OC)ccc3cc2C#N)CC1`, for which the compound was called inactive.

As for `Cc1ccc(C)c(NC(=O)COC(=O)c2cc3ccccc3oc2=O)c1`, the compound was called inactive.

On to `CC(NC(=O)COc1ccc(-c2ccccc2)cc1)C1CCCO1` (stereo not drawn), for which the call was inactive.

On to `CC(C)OC(=O)COc1ccc(-c2ccccc2)cc1`, for which the result was inactive.

With `COC(=O)c1ccc(CSc2nnc(-c3ccncc3)o2)o1`, the outcome was inactive.

With `COCCCn1c(=NC(=O)c2ccccc2)c(C#N)cc2c(=O)n3cccc(C)c3nc21`, the compound was classed as inactive.

Consider `O=C(COC(=O)c1ccccn1)Nc1cccc(Cl)c1Cl`, for which the compound was classed as inactive.

Turning to `O=C(Nc1ccn(Cc2ccccc2)n1)c1ccc(F)cc1`, the call was inactive.

In the case of `CN(CCCCOc1ccc(F)cc1)Cc1ccccc1`, the outcome was inactive.

With `C=CCN=C1SC(CC)C(=O)N1S(=O)(=O)c1ccc(C)cc1` (stereo not drawn), the call was inactive.

Turning to `Cc1ccc(Sc2ccc(/C=C3/C(=O)NN(c4ccccc4)C3=O)o2)cc1`, the outcome was inactive.

For the compound `Cc1ccc(N=Nc2c(C)[nH]n(C(N)=S)c2=O)cc1C`, the compound was classed as inactive.

On to `O=[N+]([O-])c1ccccc1C1Nc2cccc3cccc(c23)N1`, for which the call was inactive.

As to `CCOc1ccc(NCC(=O)c2ccc(C)cc2)cc1`, the call was inactive.

`NC(N)=N/N=C/c1cccc([N+](=O)[O-])c1O`: the outcome was inactive.

`Cc1cc(/C=N\NC(=O)c2cccs2)c(C)n1-c1ccc2ncccc2c1`: the compound was called inactive.

On to `Cc1cccc(Cc2cnc(NC(=O)C3=NCCN3)s2)c1`, for which the compound was called inactive.

As for `COc1cc(/C=C2/C(=O)NN(c3ccc(Cl)cc3)C2=O)ccc1OC(=O)c1ccco1`, the compound was called inactive.

With `COC(=O)C1CC(=O)N(c2ccc(OCc3ccccc3Cl)cc2)C1` (stereo not drawn), the call was inactive.

`O=C(CCC1CCCCC1)NCc1ccc(F)cc1`: the result was inactive.

With `Cc1nnc(N/N=C/c2ccc(-c3ccccc3F)o2)n1N`, the outcome was inactive.

Regarding `CN1C(c2ccccc2)CC(=NO)CC1c1ccccc1` (stereo not drawn), the compound was called inactive.

In the case of `CC(CN1CCOCC1)OC(=O)c1ccc2c(c1)OCCO2` (stereo not drawn), the compound was classed as inactive.

`O=C(COC(=O)Cc1ccc(Br)cc1)Nc1ccc(N2CCOCC2)cc1`: the compound was called inactive.

As to `Cc1[nH]n2c(=O)c3c(nc2c1-c1ccccc1)CCCC3`, the result was inactive.

Regarding `N/C(=N\OC(=O)CC1CCCCC1)c1ccncc1`, the result was inactive.

On to `CCOC(=O)CN(C#N)c1nc(N(C)C)nc(N(C)C)n1`, for which the compound was called inactive.

`O=C(N/N=C/c1ccc[nH]1)c1ccc2c(c1)OCO2`: the outcome was inactive.

With `CCOc1ccc(/C=N/OCC(=O)Nc2ccc3c(c2)OCO3)cc1`, the compound was classed as inactive.

With `O=C(N/N=C/c1coc2ccccc2c1=O)c1ccc(Cl)cc1`, the compound was called inactive.

`O=C(COc1ccc(F)cc1)Nc1ccc2c(c1)OCCO2`: the outcome was inactive.

Regarding `O=C(NCCc1c[nH]c2ccccc12)c1cc2ccccc2oc1=O`, the result was inactive.

Consider `Cc1nnc(SCCC(=O)Nc2ccc(Cl)cc2)o1`, for which the compound was classed as inactive.

Regarding `O=C(Nc1ncc2c(n1)-c1ccccc1OC2)c1ccc(F)cc1`, the compound was called inactive.

Turning to `O=C(Cc1ccccc1)Nc1ccc(C(=O)NCC2COc3ccccc3O2)cc1` (stereo not drawn), the compound was classed as inactive.

For `COc1ccc(OC(=O)CCc2c[nH]c3ccccc23)cc1`, the call was inactive.

In the case of `O=C(COC(=O)CCc1c[nH]c2ccccc12)NCc1ccc2c(c1)OCO2`, the result was inactive.

For the compound `N#Cc1ccc(COC(=O)CCc2c[nH]c3ccccc23)cc1`, the result was inactive.

With `O=C(COC(=O)CCc1c[nH]c2ccccc12)NCc1ccc(Cl)cc1`, the compound was called inactive.

For the compound `Cc1cc(C)c2sc(NC(=O)C3=COCCO3)nc2c1`, the outcome was inactive.

For the compound `O=c1cc(-c2ccncc2)oc2c1ccc1ccccc12`, the compound was called inactive.

`Cc1ccc(N/N=C2\CS(=O)(=O)N(C)c3ccsc32)cc1`: the call was inactive.

For `CCCCOC(=O)C1CCCC(C(=O)OCCCC)N1` (stereo not drawn), the compound was called inactive.

Turning to `CCN1CCC(=NNC(=O)c2ccco2)CC1`, the compound was classed as inactive.

On to `CCOC(=O)c1ccc(N=CC2=C(O)CC(C)(C)CC2=O)cc1`, for which the compound was classed as inactive.

Consider `CCCn1nnnc1NC(=O)c1cc(Cl)ccc1Cl`, for which the compound was called inactive.

For `CCCn1nnnc1NC(=O)COc1ccc(Br)cc1`, the call was inactive.

Consider `CCOC(=O)C(C)Oc1cc(Cl)c(C=O)cc1OC` (stereo not drawn), for which the outcome was inactive.

Take `Cc1ccc(N=Nc2c(C)[nH]n(C(N)=S)c2=O)cc1`: the result was inactive.

As to `CSc1ccc(N=Nc2c(C)[nH]n(C)c2=O)cc1`, the outcome was inactive.

`CCc1cc2c(=O)n(C(C)C(=O)OC3CCCCC3)cnc2s1` (stereo not drawn): the call was inactive.

`COc1ccccc1OCCNC(=O)c1cc([N+](=O)[O-])cc([N+](=O)[O-])c1`: the outcome was inactive.

Turning to `CC1CCCN(CCCOc2ccc([N+](=O)[O-])cc2)C1` (stereo not drawn), the result was inactive.

Turning to `CC(C)(C)C(=O)COc1ccccc1[N+](=O)[O-]`, the compound was classed as inactive.

`Cc1cccc(NC(=O)CCSc2nnc(Cc3ccccc3)o2)c1`: the result was inactive.

Take `CCN1C(=O)CC(N2CCC(c3nc4ccccc4[nH]3)CC2)C1=O` (stereo not drawn): the call was inactive.

For `CCOC(=O)C(=CNNc1cccc(Cl)c1)C(=O)OCC`, the call was inactive.

As for `Cc1ccc2c(c1)c1c3n2CCN=C3CCC1`, the call was inactive.

As to `Cc1ccc2[nH]c3c(c2c1)CCCC3NCCO` (stereo not drawn), the result was inactive.

With `COc1ccc(C2(O)CCN(CCCCOc3ccccc3)CC2)cc1`, the compound was called inactive.

Consider `OCC1(CCOc2ccccc2)CCN(Cc2cc(Cl)ccc2O)CC1`, for which the compound was called inactive.

For the compound `COc1cc(NCCC(=O)c2cccs2)c(OC)cc1Cl`, the call was inactive.

As to `Cc1cc(=O)n2cccc(O)c2n1`, the compound was called inactive.

`CC(C)(C)c1ccc(NC(=O)COc2ccc(-n3ccnc3)cc2)cc1`: the outcome was inactive.
